Compound activity deposited in PubChem by National Center for Advancing Translational Sciences (NCATS).
The list is not random: actives were taken first. Their share in the collection is about 12%.
HP1b chromo inh: blocks HP1-beta chromodomain binding to methylated histone tails. P83916. AlphaScreen HP1-beta / biotin-H3K9me3 peptide binding. Potency, µM (series often up to 114 µM), actives largely listed as inhibitors. actives 0.56% (n = 390,000). AID 540317; note: nearly all actives have a fitted effect of over 70% in size
Target sequence (P83916 whole entry, looked up): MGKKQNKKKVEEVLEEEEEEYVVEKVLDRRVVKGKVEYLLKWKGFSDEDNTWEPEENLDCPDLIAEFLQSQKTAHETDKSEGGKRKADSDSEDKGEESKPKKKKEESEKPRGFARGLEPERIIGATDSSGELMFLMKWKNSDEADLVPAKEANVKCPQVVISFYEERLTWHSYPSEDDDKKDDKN
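Compound inhibition of the preformed complex between 50 nM HP1-beta and 50 nM biotinylated H3K9me3 peptide was read by AlphaScreen. Buffer was PBS pH 7.4 with 0.01% Tween-20. Incubations ran 30 min at room temperature, with 10 ug/mL donor/acceptor beads.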
G9a inh: blocks human histone lysine methyltransferase G9a; Q96KQ7; Potency, µM (doses to about 102 µM), usual class: inhibitors; AID 504332; G9a H3K9 monomethylation, AlphaScreen, 2 h; actives 8.8% (n = 350,000); note: nearly all actives have a fitted effect of over 75% in size
Target sequence (Q96KQ7 913-1193 limits assumed): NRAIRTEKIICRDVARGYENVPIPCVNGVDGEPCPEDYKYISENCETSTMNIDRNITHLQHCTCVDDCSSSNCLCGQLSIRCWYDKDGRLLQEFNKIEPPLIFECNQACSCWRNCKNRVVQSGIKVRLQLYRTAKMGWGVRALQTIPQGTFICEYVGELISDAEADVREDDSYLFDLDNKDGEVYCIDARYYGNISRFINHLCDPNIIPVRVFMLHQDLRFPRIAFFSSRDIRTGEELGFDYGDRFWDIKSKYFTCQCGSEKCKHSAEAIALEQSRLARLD
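Compounds were preincubated with 20 nM G9a for 15 min, after which biotinylated H3K9 peptide (500 nM) and SAM (20 uM) started a 2 h room-temperature reaction. Monomethylated product was quantified by antibody-based AlphaScreen chemiluminescence.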
BAZ2B block: blocks human BAZ2B. Q9UIF8. AlphaScreen BAZ2B-H3K14Ac peptide displacement. Potency, µM (top dose mostly 114 µM), actives largely listed as inhibitors. actives 4.4% (n = 360,000). AID 504333; note: nearly all actives have a fitted effect of over 60% in size
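Multi-concentration screen (max 110 uM) measuring displacement of acetylated histone H3 peptide from BAZ2B by AlphaScreen, using 50 nM protein, 50 nM peptide and 10 ug/mL streptavidin donor plus Ni-chelate acceptor beads.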
Sfp inh: Sfp phosphopantetheinyl transferase inhibition. Potency, µM, most hits filed as inhibitors. actives 3.5% (n = 310,000). Q9F4F7. Biochemical Sfp PPTase activity, qHTS;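 note: the enzyme is Sfp with the accession as filed and its product quenches rhodamine fluorescence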
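Compounds were incubated with enzyme (final 15 nM) for 15 min at room temperature before substrate addition started the reaction. Fluorescence at 525 nm excitation, 598 nm emission was recorded immediately and after 30 minutes.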
TDP1 inh: inhibitors of human tyrosyl-DNA phosphodiesterase TDP1; AID 485290; recombinant TDP1, AlphaScreen DNA substrate cleavage; actives 0.28% (n = 350,000); Q9NUW8; Potency, µM (doses to about 130 µM), actives largely listed as inhibitors; note: nearly all actives have a fitted effect of over 40% in size
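Here, a 5' biotin and 3' phosphotyrosine-FITC DNA oligonucleotide reports Tdp1 activity: intact substrate bridges AlphaScreen beads, while cleavage leaves a 3' phosphate and drops signal. All incubations at room temperature.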
JMJD2A Tudor inh: inhibitors of human JMJD2A Tudor domain. actives 4.4% (n = 390,000). O75164. Potency, µM (titrated, usually from 114 µM), usual class: inhibitors. AlphaScreen JMJD2A-Tudor / H3K4me3 peptide binding; note: nearly all actives have a fitted effect of over 50% in size
Hits are given with their value; n = inactive; u = inconclusive; x = not tested or not shown; ! = not active in a repeat; [ ] = another dose, or the depositor's remark. Calls come from the whole dose curve; as a rule, active = well fitted curve in the direction sought with a large enough effect; inconclusive = small, poorly fitted or top-dose-only effect, or another doubt; inactive = no such curve, though single readings can be large; an effect the other way counts as inactive or inconclusive.

SMILES	HP1b chromo inh	G9a inh	BAZ2B block	Sfp inh	TDP1 inh	JMJD2A Tudor inh
O=C(O)Cc1ccc(C(=O)c2ccccc2F)s1	n	44.7µM	n	n	n	n
CCCCOC(=O)n1c(=S)oc2cc(Cl)ccc21	n	n[0.501 µM]	n	56µM	n	n
NC(=O)c1ccccc1NC(=O)/C=C/c1c(Cl)cccc1Cl	n	n	n	n	n	n
COc1ccccc1/C=C1\SC(=S)N(N2C(=O)CCCC2=O)C1=O	u	20µM	u	n	n	u
CCOC(=O)CNC(=O)CN1CCC(c2nc3ccccc3[nH]2)CC1	n	n[0.501 µM]	n	n	n	n
O=[N+]([O-])/C(C(Cl)=C(Cl)Cl)=C(\Nc1ccc(F)cc1)n1cncn1	x	8.9µM	28µM	n	n	x
Clc1ccc(C2CSc3c4ncnc-4ncn32)cc1 (centres undefined)	n	n	n	n	n	n
COc1ccccc1Cn1c(=S)[nH]c2cc(C(=O)NCCN(C)C)ccc2c1=O	n	44.7µM	n	n	x	n
COc1ccccc1N1CCN(/N=C/c2cccc(OC)c2O)CC1	n	n	u	n	n	u
CC(=O)N/N=C(\C)CC(=O)Nc1ccc2c(c1)OCCO2	n	44.7µM	n	n	n	n
COc1cccc(S(=O)(=O)N2CCN(C(=O)c3ccco3)CC2)c1	n	u	u	u	n	n
CN(C)C(=S)NCc1ccccc1	n	x	n	n	n	25.1µM
COC(=O)C1C(O)=C(C(C)=Nc2cccc3ccccc23)C(=O)CC1(C)C (centres undefined)	n	n	n	n	n	79.4µM
CCCCNC(=O)c1ccc2c(c1)NC(=O)C(CS(=O)(=O)Cc1ccc(F)cc1Cl)N2 (centres undefined)	n	u	n	x	n	n
COc1ccc(/C=C2/SC(=O)NC2=O)cc1	n	79.4µM	n	n	n	n
COc1ccc(O)c(C(=O)c2cc(C(=O)NCCc3ccccc3)c(=O)n(CCc3ccccc3)c2)c1	u	8.91µM	u	n	n	u
COc1ccc(-c2sc(C(=O)c3ccc(Cl)cc3Cl)cc2CC(=O)O)cc1	n	n	n	n	x	n
Cc1c(C#N)c(NC(=O)CCl)n(Cc2ccc(F)cc2)c1C	n	u	n	n	n	n
CC1CCN(Cc2c(C#N)c3ccccc3n2C)CC1	n	25µM	n	n	n	n
CCCCN(C)C(=O)C1CCN(Cc2cccnc2)CC1	u	14µM	79µM	n	n	28µM
O=C(c1csnn1)N1CCC2(CC1)CCN(c1ccccc1)CC2	x	n[12.7 µM]	x	n	x	x
COc1ccc2cc(CNc3ccc(C)cc3)c(=O)n(CC(=O)Nc3ccc(C)cc3Cl)c2c1	n	n	n	x	n	n
C=CCc1cccc(C2C(C)CCC3C(=O)N4C(CCC(C)C4c4cccc(CC=C)c4)C(=O)N32)c1 (centres undefined)	x	x	x	n	n[21 µM]	x
CCCn1cnc2cc(NCc3ccccc3O)ccc21	n	40µM	n	n	x	n
Cc1cc(=O)n(Cc2ccc(OC(C)C)cc2)c(=S)[nH]1	n	n	n	n	n	n
SMILES	HP1b chromo inh	G9a inh	BAZ2B block	Sfp inh	TDP1 inh	JMJD2A Tudor inh
Cc1cc2c(cc1S(=O)(=O)N1CCC(C(N)=O)CC1)OCC(=O)N2	n	n	n	x	n	n
COc1ccc(N(C)C(=O)c2nc(-c3cccc(F)c3)n3c2CCCCC3)c(OC)c1	n	n	n	x	n	n
O=C(/C=C/c1ccco1)N1CCN(c2ccc(F)cc2)CC1	n	u	n	18µM	x	n
Cn1c(=O)c2c(ncn2CC2OCCO2)n(C)c1=O	n	n	n	n	n	n
Cc1cc([C@](C)(N)C(=O)O)ccc1P(=O)(O)O	x	x	x	n	n	x
O=S(=O)(c1c(F)cccc1F)N1CCN(S(=O)(=O)c2c(F)cccc2F)CC1	x	x	x	x	n	u
CC[C@H](C)C1NC(=O)[C@H](CC(=O)O)NC(=O)c2cc([N+](=O)[O-])cc(I)c2NCCC(C(N)=O)NC1=O (some centres undefined)	n	u	n	n	n	n
O=S(=O)(Nc1nccs1)c1cnc(Cl)c(Br)c1	n	n	n	50µM	n	n
C=CCn1c(SCC(=O)Nc2nnc(C)s2)nnc1C1CC1	n	x	n	n	28µM	n
COc1ccc(C2=CC(c3ccc(OC)c(OC)c3)NC(=S)N2)cc1 (centres undefined)	n	32µM	n	n	n	n
Cc1ccccc1-c1nn2c(=O)cc(CN3CCN(C(=O)c4ccccc4Br)CC3)nc2s1	n	n	n	x	n	n
O=C(CN(CCc1ccccc1)S(=O)(=O)c1ccc(Br)cc1)NCc1ccc(Cl)cc1	n	u	u	x	n[12.3 µM]	14.1µM
COc1ccc([C@@H]2[C@H]3C(=O)N(c4cccc(C(F)(F)F)c4)C(=O)[C@H]3ON2C)cc1	n	44.7µM	n	n	n	n
